PLK1 PBD inh = qHTS for Inhibitors of PLK1-PDB (polo-like kinase 1 - polo-box domain): Primary Screen; Serine/threonine-protein kinase PLK1 (Homo sapiens), P53350; Plk1 PBD binding of FITC phosphopeptide, fluorescence polarization; Potency, µM, for inactives: max response, negative = inhibition, most hits filed as inhibitors; 360,000 compounds, 2.8% hits; AID 720504, 2013; further: series mostly up to about 57 µM; on the % scale 0 is the no-effect control and ±100 the full control effect; nearly all actives have a fitted effect of over 65% in size
Pin1 inh = qHTS Assay to Find Inhibitors of Pin1; Peptidyl-prolyl cis-trans isomerase NIMA-interacting 1 (Homo sapiens), Q13526; AID 504891, 2011; Pin1 FP peptide displacement, HiFluor488, 10 min; Potency, µM (doses to about 115 µM), for the others: top-dose activity, negative = inhibition, most hits filed as inhibitors; 390,000 compounds, 0.009% hits; active means well fitted inhibition curve with a large enough effect in the polarisation, with a control signal flat, not every such curve was filed as active; inconclusive means small, poorly fitted or top-dose-only effect, or effect the other way, or a change in a side signal; inactive means no such curve, though single readings can be large or run the other way; the % refers to the polarisation; further: on the % scale 0 is the no-effect control and ±100 the full control effect
TDP1 inh = qHTS Assay for Inhibitors of Tyrosyl-DNA Phosphodiesterase (TDP1) | 350,000 compounds, 0.28% hits | Potency, µM (top dose mostly 130 µM), for inactives: at the top dose activity change, negative = inhibition, most hits filed as inhibitors | recombinant TDP1, AlphaScreen DNA substrate cleavage; further: on the % scale 0 is the no-effect control and ±100 the full control effect; nearly all actives have a fitted effect of over 40% in size
Target sequence (Q9NUW8 whole entry, looked up): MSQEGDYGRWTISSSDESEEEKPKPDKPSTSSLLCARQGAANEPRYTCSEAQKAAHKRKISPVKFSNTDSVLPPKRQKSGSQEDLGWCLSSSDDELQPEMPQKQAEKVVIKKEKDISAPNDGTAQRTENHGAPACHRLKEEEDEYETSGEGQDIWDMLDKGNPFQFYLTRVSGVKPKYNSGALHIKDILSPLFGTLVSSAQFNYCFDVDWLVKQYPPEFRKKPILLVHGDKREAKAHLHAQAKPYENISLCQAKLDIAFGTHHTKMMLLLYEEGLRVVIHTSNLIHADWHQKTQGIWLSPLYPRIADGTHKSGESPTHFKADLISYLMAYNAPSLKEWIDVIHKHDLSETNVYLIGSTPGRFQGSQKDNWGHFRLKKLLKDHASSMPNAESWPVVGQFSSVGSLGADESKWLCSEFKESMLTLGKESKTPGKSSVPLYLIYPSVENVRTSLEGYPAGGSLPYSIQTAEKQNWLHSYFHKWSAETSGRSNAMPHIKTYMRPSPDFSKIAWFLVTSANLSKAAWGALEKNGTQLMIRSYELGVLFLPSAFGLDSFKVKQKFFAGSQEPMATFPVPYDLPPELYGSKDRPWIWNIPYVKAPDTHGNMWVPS
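Recombinant E. coli-expressed Tdp1 (1 nM) preincubated with compound 15 min at RT, then 5'-biotin/3'-phosphotyrosine-FITC DNA substrate (15 nM) added for 5 min. AlphaScreen beads (10 ug/ml) added, 10 min RT; tyrosine-FITC cleavage read as signal loss.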
ASM inhibitor = Inhibitors of Secretory Acid Sphingomyelinase (S-ASM): qHTS | placental ASM, HMU-PC fluorogenic substrate, 60 min | Potency, µM (titrated, usually from 57.5 µM), for the others: at the top dose activity change, negative = inhibition, usual class: inhibitors | 340,000 compounds, 0.006% hits | AID 504937, 2011
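qHTS format. ASM enzyme prepared from human placenta hydrolyses the fluorogenic substrate HMU-PC0 (9 uM final) over 60 min at 37 °C after a 10 min compound preincubation.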
VDR inhibitor = Inhibitors of the vitamin D receptor (VDR): qHTS. Potency, µM, for the others: max response, negative = inhibition, usual class: inhibitors. VDR-SRC2-3 peptide fluorescence polarization, 2 h. 400,000 compounds, 0.93% hits. AID 504847, 2011; further: on the % scale 0 is the no-effect control and ±100 the full control effect
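FP read-out; VDR + SRC2-3 coactivator peptide; 23 nl compound by pintool; 2 h RT incubation; reagents held at 4 deg C, protected from light.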
Tb PFK block = qHTS Assay to Find Inhibitors of T. brucei phosphofructokinase; ATP-dependent 6-phosphofructokinase (Trypanosoma brucei brucei), O15648; T. brucei PFK, ADP-Glo luminescence; Potency, µM (doses to about 57.5 µM), for inactives: at the top dose activity, negative = inhibition, usual class: inhibitors; 330,000 compounds, 0.17% hits; AID 485367, 2010;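 further: 0% = uninhibited 1x PFK enzyme wells and -100% = no-enzyme wells; nearly all actives have a fitted effect of over 60% in size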
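Compounds were pin-transferred as a titration series up to 57 uM into substrate buffer (0.5 mM F6P, 0.1 mM ATP, pH 8.0), then 1.25 nM PFK was added and reactions ran 45 min before ADP-Glo detection.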
An asterisk follows results filed as active; ? = inconclusive; / = not tested or not shown; [ ] = another dose, or the depositor's remark. Shown are actives, neighbours in structure and some others; about 3.1% of the full set was active somewhere. Unless noted, the call rests on the fitted dose curve; in most records, active means well fitted curve in the direction sought with a large enough effect; inconclusive means small, poorly fitted or top-dose-only effect, or another doubt; inactive means no such curve, though single readings can be large; an effect the other way counts as inactive or inconclusive. Potency means the concentration at half of the fitted maximal effect.

SMILES	PLK1 PBD inh	Pin1 inh	TDP1 inh	ASM inhibitor	VDR inhibitor	Tb PFK block
COCC(=O)N1CCC2(CCCN(c3cccc(-c4ccccc4)c3)C2)CC1	/	/	/	/	50.1µM*	/
COc1ccc(NC(=O)Nc2sc(NS(=O)(=O)c3ccccc3)nc2C)cc1	?	-10.2%	5.1%	-2.3%	32.6%	-2.9%
CN(C)C(=S)c1ccccc1	21.2µM*	-3.8%	-2.5%	3.8%	?	-9.1%
CC(=O)N(c1ccc2oc(=O)sc2c1)S(=O)(=O)c1cccs1	?	-16.9%	3.4%	-2.3%	89.1µM*	29.4%
CCc1ccccc1NC(=O)Nc1ccc2c(c1)N(CC)C(=O)c1ccccc1S2	/	5.3%	5.7%	/	4.8%	/
COc1cc(/C=C/C(C)=O)cc(OC)c1OC	29.9µM*	-0.5%	-4.7%	4.2%	-11.6%	-3.2%
CSc1nnc2c3c4c(sc3nc(-n3nc(C)cc3C)n12)COC(C)(C)C4	3.36µM*	-3.2%	5.9%	2.1%	?	-13.2%
CCC(C)NC(=O)C1CCN(C(=O)c2cc3sccc3n2Cc2ccc(Cl)cc2)CC1 (stereo unspecified)	/	6.0%	2.9%	/	-1.9%	/
O=C(O)C1CCN(C(=O)CSc2nc3ccccc3s2)CC1	23.8µM*	0.8%	1.3%	1.3%	?	5.9%
Cc1ccc(CCNC(=O)CCn2nc(-c3ccc(Cl)cc3)ccc2=O)cc1	/	-6.4%	5.2%	/	11.1%	/
COc1ccc(OC)c(-c2csc(NC(=O)COC(=O)c3ccc(NC(=O)CC#N)cc3)n2)c1	-3.0%	-3.1%	-0.5%	-1.4%	14.2%	21.3µM*
CC(=O)Nc1sc2c(c1C#N)CCCC2	-6.7%	6.5%	1.0%	-2.6%	0.8%	/
COc1ccc(C(=O)C[n+]2cn(C(F)F)c3ccccc32)c(F)c1	13.4µM*	-6.9%	9.2%	7.7%	?	-4.6%
CCOC(=O)Cc1c(C)nc2c(-c3ccc(Cl)cc3)c(C)[nH]n2c1=O	-9.6%	29.4%	5.3%	3.9%	18.6%	-0.1%
COc1ccc(Cl)cc1NC(=O)Cn1c(=O)n2nc(-c3ccccc3)nc2c2ccccc21	/	1.5%	3.8%	/	-14.3%	/
CC(=O)c1cc(NC(=O)c2ccc(C)cc2)c(=O)oc1/C=C/N(C)C	30.0%	?	-3.2%	-20.7%	-13.2%	-13.4%
COc1ccc(C(=O)N(Cc2ccco2)Cc2ccco2)c(O)c1	/	-12.7%	-6.6%	/	/	/
COC(=O)/C=C/COc1ccccc1[N+](=O)[O-]	3.36µM*	0.1%	-11.7%	3.9%	?	-2.2%
Cc1ccccc1S(=O)(=O)N1[C@@H](c2ccccc2)C(C(=O)O)=CC[C@H]1c1ccc(Cl)cc1	?	-0.7%	6.6%	-0.4%	?	0.0%
NS(=O)(=O)c1ccc(NC(=S)NCc2ccc3c(c2)OCO3)cc1	21.2µM*	4.1%	/	-2.9%	0.5%	-25.3%
C=CCNC(=S)Nc1sc2c(c1C(N)=O)CCCC2	13.4µM*	7.5%	/	20.8%	?	-3.8%
Cc1ccc(SCc2nc(-c3ccncc3)no2)cc1	2.99µM*	0.0%	0.0%	1.9%	-19.4%	16.2%
C#CCOc1ccc(/C=C2/C(=O)N(c3cccc(C(=O)O)c3)N=C2C)cc1OC	1.89µM*	0.9%	/	5.3%	?	?
Cc1ccc(NC(=O)c2ccc3c(c2)CCC(=O)N3)cc1C	/	-0.3%	-10.7%	/	/	/

Bioassay records as filed in PubChem.
